Bioassay records as filed in PubChem BioAssay.
TGFb inhibitor: TGF-b pathway inhibition. HepG2 CAGA-GFP TGF-b/SMAD3 reporter, GFP fluorescence, 18 h; TGF-beta stimulated, 500 pg/mL final. Potency, µM (doses to about 46.1 µM), most hits filed as inhibitors. hit rate 1.2% among 410,000. AID 588855; note: nearly all actives have a fitted effect of over 65% in size
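Smad-responsive CAGA-GFP expression was quantified in HEPG2 cells exposed to compounds and 500 pg/mL final TGF-beta for 18 h at 37 degrees C; unstimulated wells defined full inhibition.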
Nrf2 block: blocks Nrf2 signaling; AID 504444; Potency, µM (titrated, usually from 46 µM), most hits filed as inhibitors; A549 ARE-Fluc reporter, luciferase luminescence, 18-24 h; hit rate 2.1% among 360,000; note: nearly all actives have a fitted effect of over 60% in size
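A549 ARE_Fluc cells, 5000/well, 5% FBS OPTI-MEM; compounds in dose-response, 18-24 h at 37 °C/5% CO2; CellTiter-Fluor viability read (Ex 405/Em 525), then BugLite luciferase luminescence = Nrf2 activity.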
ATXN2 expr inh: reduces ATXN2 reporter expression in HEK-293 cells | hit rate 0.72% among 360,000 | Potency, µM (doses to about 57 µM), hits mostly inhibitors | HEK-293 ATXN2-luciferase reporter, luminescence, 24 h | AID 1745845; note: nearly all actives have a fitted effect of over 55% in size
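qHTS (up to 57 uM final) was run with 24 h compound exposure of reporter cells at 37 °C. Each well was multiplexed: SteadyGlo luminescence measured ATXN2-luciferase expression after a fluorogenic Gly-Phe-AFC viability readout (25 uM final).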
S2 tox: cell viability loss in ATXN counter-screen | S2 cells (HEK-293 line with an ATXN2-luciferase reporter) viability, CellTiter-Fluor protease fluorescence, 24 h | AID 651635 | Potency, µM (top dose mostly 56.7 µM), actives largely listed as cytotoxic | hit rate 0.49% among 400,000; note: nearly all actives have a fitted effect of over 40% in size
A549 viability: A549 cytotoxicity, counter-screen for Nrf2 inhibitors; AID 504648; A549 ARE-Fluc cells, CellTiter-Fluor viability, 18-24 h; Potency, µM (highest dose often 46 µM), actives largely listed as inhibitors; hit rate 0.16% among 390,000
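Cytotoxicity counterscreen: CellTiter-Fluor fluorescence was measured in A549 ARE_Fluc cells after 18-24 h of compound exposure in a concentration series. The subsequent BugLite luminescent read reports ARE-luciferase activity.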
HepG2 tox: counter-screen for TGF-b inhibitors: cytotoxicity in HepG2 cells | Potency, µM (highest dose often 46.1 µM), most hits filed as cytotoxic | HepG2 CAGA-GFP viability, ATP luminescence, 18 h | AID 588856 | hit rate 0.76% among 410,000
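HepG2 CAGA-GFP cells (1000/well, DMEM with 1% FBS) received compound, then TGF-beta at 500 pg/mL final, and were incubated 18 hours at 37 degrees C. Viability was read by CellTiter-Glo luminescence. Media-only wells were set as complete cell-killing and DMSO as no toxicity.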
Of the large screens only hits and unclear results are named; the others gave an inactive call. Sampled rows, rich in hits. Any-hit rate of the full collection: about 3.8%. Calls come from the whole dose curve; as a rule, active = well fitted curve in the direction sought with a large enough effect; inconclusive = small, poorly fitted or top-dose-only effect, or another doubt; inactive = no such curve, though single readings can be large; an effect the other way counts as inactive or inconclusive.

COc1ccc(S(=O)(=O)N(C)CC(=O)NC2CC2)cc1	HepG2 tox 17.8µM
O=C(N/N=C\c1ccc(-c2ccc([N+](=O)[O-])cc2)o1)c1ccc2c(c1)OCO2	S2 tox inconclusive
COc1ccc(S(=O)(=O)Nc2ccc3c(c2)CCC3)cc1	TGFb inhibitor 11µM
COc1ccc(-c2[nH]c(-c3ccc4c(c3)OCO4)nc2-c2ccccc2)cc1	TGFb inhibitor inconclusive, Nrf2 block 20.6µM, ATXN2 expr inh inconclusive, A549 viability inconclusive (no result: S2 tox)
CCC(C)(C)NC(=O)CN(C(=O)CCC(=O)Nc1nccs1)c1ccc2c(c1)OCCO2	Nrf2 block inconclusive
Cc1ccc(C2=NN(C(=O)CCC(=O)O)C(c3cn(-c4ccccc4)nc3-c3ccc(C)cc3)C2)cc1 (stereo not drawn)	A549 viability inconclusive
CC1(Cc2cc(Cl)ccc2C(F)(F)F)C(=O)Nc2ccc(-c3ccc(F)c(Cl)c3)cc21 (stereo not drawn)	TGFb inhibitor inconclusive (no result: Nrf2 block, S2 tox, A549 viability)
COc1cccc(C(=O)Nc2sc3c(c2C(=O)O)CCCC3)c1	Nrf2 block 5.8µM, A549 viability inconclusive
C/C(CC(C)(C)C1CCCCC1)=N\NC(N)=S	TGFb inhibitor 6.31µM, Nrf2 block inconclusive, ATXN2 expr inh 31.6µM, S2 tox 31.6µM, HepG2 tox 11.2µM
Cc1nn(C)cc1CN(C)C(=O)c1nn2c(c1Br)NC(c1cccs1)CC2C(F)(F)F (stereo not drawn)	none
CS(=O)(=O)N1CCC(C(=O)Nc2ccc(Cl)cc2Cl)CC1	S2 tox inconclusive (no result: Nrf2 block, ATXN2 expr inh, A549 viability)
CCOC(=O)C1=C(O)/C(=C/c2cn(CC(=O)NCC3CCCO3)c3ccccc23)SC1=Nc1ccc(C)cc1 (stereo not drawn)	Nrf2 block inconclusive, ATXN2 expr inh 10µM, S2 tox inconclusive, A549 viability inconclusive
COc1ccc2[nH]c(=O)c(CNc3cc(C)ccc3C)cc2c1	Nrf2 block 18µM, A549 viability inconclusive
O=C(Cc1ccc(Cl)cc1)c1c[nH]c(C(=O)NCc2cccnc2)c1	S2 tox 2.5µM (no result: ATXN2 expr inh)
CCOc1ccc2nc(N(CCN(C)C)C(=O)c3cc4ccccc4cc3OC)sc2c1	TGFb inhibitor inconclusive, S2 tox inconclusive (no result: ATXN2 expr inh)
CC(C)(C)OC(=O)C[C@H]1C/C=C\C[C@H](CC(=O)NCCO)C(=O)N[C@@H](c2ccccc2)COC1=O	none
CCOC(=O)c1[nH]c(=O)[nH]c1COC(=O)c1cc2ccccc2o1	none
CC(C)CNc1nnnc2c1sc1nc(N3CCOCC3)c3c(c12)CC(C)(C)SC3	Nrf2 block 13µM
CCC(=O)Nc1ccc(C(=O)Cn2ncc(Cl)c(Cl)c2=O)cc1	TGFb inhibitor inconclusive, S2 tox 25.1µM (no result: ATXN2 expr inh)
COc1ccc(C(=O)Nc2ccc(C)c(S(=O)(=O)N3CCCCCC3)c2)cc1	TGFb inhibitor inconclusive, Nrf2 block 21µM, ATXN2 expr inh inconclusive
Cc1cc(Nc2cccc(F)c2)nc(-c2ccccc2O)n1	TGFb inhibitor inconclusive, Nrf2 block inconclusive, HepG2 tox 11µM
COc1ccc(CC(N)c2csc(NC(=O)NCCc3ccccc3)n2)cc1 (stereo not drawn)	TGFb inhibitor inconclusive, ATXN2 expr inh inconclusive, S2 tox inconclusive (no result: Nrf2 block, A549 viability)
COc1ccc(C(=O)Nc2nnc(-c3ccc(F)cc3)s2)c(OC)c1	Nrf2 block 16µM
C[C@@H]1CN([C@H](C)CO)S(=O)(=O)c2ccc(C#Cc3ccccc3F)cc2O[C@H]1CN(C)C(=O)c1ccc2c(c1)OCO2	TGFb inhibitor inconclusive, ATXN2 expr inh inconclusive, S2 tox 13µM (no result: Nrf2 block, A549 viability)
Cc1ccc(N2C(=O)c3[nH]nc(-c4ccc(Cl)cc4)c3C2c2ccc(F)cc2)cc1 (stereo not drawn)	TGFb inhibitor inconclusive, Nrf2 block inconclusive, ATXN2 expr inh inconclusive, A549 viability inconclusive, HepG2 tox 11µM (no result: S2 tox)
CC(C)c1nn(-c2c(Cl)cccc2Cl)c2nc(Cc3ccc(OCCO)cc3)[nH]c(=O)c12	ATXN2 expr inh 0.0343µM (no result: TGFb inhibitor, Nrf2 block, S2 tox, A549 viability, HepG2 tox)
COc1ccc(-c2nnc(C3CCN(S(=O)(=O)c4ccccc4)CC3)o2)cc1	TGFb inhibitor inconclusive, Nrf2 block inconclusive, ATXN2 expr inh inconclusive (no result: S2 tox)
CC(C)(C)c1ccc(NC(=O)N2CCN(c3ccc([N+](=O)[O-])cn3)CC2)cc1	Nrf2 block 13µM
CC(C)c1ccc(NC(=O)C2CSC3(C)CCC(=O)N23)cc1 (stereo not drawn)	none
O=C(C#Cc1ccccc1)c1ccco1	TGFb inhibitor 3.2µM, Nrf2 block 21µM, ATXN2 expr inh inconclusive, S2 tox inconclusive, A549 viability inconclusive, HepG2 tox 11µM
CC(C)(C)c1ccc2c(c1)OC(C(=O)N/N=C\c1ccc[nH]1)CO2 (stereo not drawn)	Nrf2 block 5.8µM, ATXN2 expr inh inconclusive, A549 viability 8.2µM
O=C(CNc1cccc(S(=O)(=O)N2CCCC2)c1)Nc1ccc(F)c(F)c1	TGFb inhibitor inconclusive, Nrf2 block 26µM
CN(C(=O)c1ccc(NC(=O)Cc2cccc(NC(=O)C3CCCN(C(=O)C4CCC4)C3)c2)cc1)C1CC1 (stereo not drawn)	none
COc1ccc(NC(=O)COc2ccc(S(=O)(=O)NC3CCCCC3)cc2)cc1OC	TGFb inhibitor inconclusive
Cc1ccc(-n2nc3c(=O)n(C(C)C(=O)NCCc4cccs4)nc(C)c3c2C)cc1 (stereo not drawn)	TGFb inhibitor inconclusive, Nrf2 block 12µM (no result: ATXN2 expr inh, S2 tox)
O=C(NCC1CCCO1)C(c1cccs1)N(Cc1ccccc1Cl)C(=O)c1ccc(-c2ccccc2)[nH]1 (stereo not drawn)	TGFb inhibitor inconclusive, Nrf2 block 23µM
COC(=O)c1cccc(C(=O)N2CCc3c(cnc(C)c3CNC(=O)c3ccsc3)C2)c1	none (no result: TGFb inhibitor, Nrf2 block, ATXN2 expr inh, A549 viability, HepG2 tox)
CN(C)c1ccc(C(=C2C=CC(=[N+](C)C)C=C2)c2ccc(N(C)C)cc2)cc1	TGFb inhibitor inconclusive, ATXN2 expr inh 7.7µM, S2 tox 18µM (no result: Nrf2 block, A549 viability)
O=C(CSc1c(Cl)cccc1Cl)N1CCC(c2nc3ccccc3s2)CC1	none (no result: Nrf2 block)
Cc1ccc(N2CCN(C(=O)N3CCOCC3)CC2)c(C)c1	Nrf2 block inconclusive
NC(=O)c1ccc2nc(-c3ccc(Oc4ccc(Cl)cc4)cc3)[nH]c2c1	none (no result: TGFb inhibitor, Nrf2 block, S2 tox, A549 viability, HepG2 tox)
CC(C)C(NC(=O)c1ccc(C(C)(C)C)cc1)C(=O)Nc1ccc(N2CCOCC2)cc1 (stereo not drawn)	Nrf2 block inconclusive
Clc1ccc(OCc2nnc(SCc3nc4ccccc4[nH]3)n2Cc2ccco2)cc1	TGFb inhibitor inconclusive, Nrf2 block 18µM, A549 viability inconclusive
COc1ccc(S(=O)(=O)Nc2cccc3cccnc23)c([N+](=O)[O-])c1	TGFb inhibitor inconclusive, Nrf2 block 7.3µM, A549 viability inconclusive (no result: ATXN2 expr inh, S2 tox)
O=C(C(NS(=O)(=O)c1cccs1)c1ccccc1)N1CCN(c2ccccc2F)CC1 (stereo not drawn)	none
COc1cccc(NS(=O)(=O)c2ccc3c(c2)NC(=O)C(C)S3)c1 (stereo not drawn)	Nrf2 block 21µM
COc1cccc(CNc2nc(NCC3CC3)nc3ccsc23)c1	TGFb inhibitor inconclusive, ATXN2 expr inh inconclusive, S2 tox inconclusive (no result: Nrf2 block, A549 viability)
O=C(c1cnn(-c2nccc(-c3ccccc3F)n2)c1C1CC1)N1CCCCC1c1cccnc1 (stereo not drawn)	none (no result: TGFb inhibitor, Nrf2 block, ATXN2 expr inh, A549 viability, HepG2 tox)
COc1c(O)ccc(/C=N/NC(=O)c2ccc3c(c2)OCCO3)c1[N+](=O)[O-]	Nrf2 block 5.2µM
